ChEMBL document CHEMBL2218924, “A broad activity screen in support of a chemogenomic map for kinase signalling research and drug discovery” (Biochem J, 2013)

Molecular target: Aurora kinase B (Homo sapiens) (UniProt Q96GD4)
Conditions: at 10 µM

Chain of Aurora kinase B (Homo sapiens) (Q96GD4 whole entry): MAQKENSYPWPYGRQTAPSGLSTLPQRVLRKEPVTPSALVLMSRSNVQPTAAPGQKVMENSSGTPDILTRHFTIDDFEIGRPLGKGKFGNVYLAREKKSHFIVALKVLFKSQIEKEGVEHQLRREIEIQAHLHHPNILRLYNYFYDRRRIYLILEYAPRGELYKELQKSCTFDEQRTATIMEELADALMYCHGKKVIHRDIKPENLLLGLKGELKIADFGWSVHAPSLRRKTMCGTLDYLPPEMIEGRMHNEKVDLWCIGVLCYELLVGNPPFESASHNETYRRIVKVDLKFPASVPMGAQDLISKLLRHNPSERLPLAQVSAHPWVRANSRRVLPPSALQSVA

| SMILES | residual activity [%] |
| --- | --- |
| COc1ccc(CNc2nc(N(CCO)CCO)nc3c2ncn3C(C)C)cc1 | 73 |
| O=C1NC(=O)c2c1c1c3ccccc3[nH]c1c1[nH]c3cc(Br)ccc3c21 | 4 |
| O=C1Nc2cc(Br)ccc2/C1=C1/Nc2ccccc2/C1=N\O | -1 |
| Cc1cccc(-c2[nH]c(C(C)(C)C)nc2-c2ccc3c(c2)OCO3)n1 | 95 |
| COc1cc2ncnc(Nc3ccc(NC(=O)c4ccccc4)cc3)c2cc1OC | 0 |
| Nc1nc(Nc2ccc(S(N)(=O)=O)cc2)nn1C(=S)Nc1c(F)cccc1F | 0 |
| NC(=O)c1ccc2[nH]c(-c3ccc(Oc4ccc(Cl)cc4)cc3)nc2c1 | 34 |
| c1ccc(-c2n[nH]c3c2oc2ccccc23)cc1 | 4 |
| Oc1c2ccccc2c2c3c(cccc13)N=N2 | 0 |
| Cc1nc2cc3nc(-c4cccs4)cnc3cc2n1C | 16 |
| N#CC(C#N)=C(N)/C(C#N)=C/c1ccc(O)cc1 | 62 |
| Oc1ccc(-c2nc(-c3ccc(F)cc3)c(-c3ccncc3)[nH]2)cc1 | 58 |
| Oc1ccc(Nc2nc(-c3ccc(Cl)cc3)cs2)cc1 | 71 |
| CCN(CC)C(=O)c1ccc(Nc2nc(OCC3CCCCC3)c3nc[nH]c3n2)cc1 | 0 |
| O=C(Nc1cccc(Nc2cc(Nc3cccc(C(F)(F)F)c3)ncn2)c1)C1CC1 | 30 |
| C[C@@H](N)[C@H]1CC[C@H](C(=O)Nc2ccncc2)CC1 | 82 |
| CCC(=O)Nc1ccc2ncnc(Nc3cccc(Br)c3)c2c1 | 67 |
| CO[C@@H]1[C@H](N(C)C(=O)c2ccccc2)C[C@H]2O[C@]1(C)n1c3ccccc3c3c4c(c5c6ccccc6n2c5c31)C(=O)NC4 | 3 |

| SMILES | residual activity [%] |
| --- | --- |
| COc1cc2ncnc(N3CCN(C(=O)Nc4ccc(Oc5ccccc5)cc4)CC3)c2cc1OC | 7 |
| Nc1cccc(-c2cc3c(Oc4cccc(O)c4)ncnc3[nH]2)c1 | 0 |
| COc1ccc(C(=O)Nc2sc3c(c2C(N)=O)CCCC3)cc1OC | 46 |
| Cc1cncc2cccc(S(=O)(=O)N3CCCN(C(=O)CN)C[C@H]3C)c12 | 3 |
| O=C(Nc1cccc(Nc2nccc(Nc3cccc(C(F)(F)F)c3)n2)c1)C1CC1 | 2 |
| COc1cc2ncc(-c3ccccc3)nc2cc1OC | 50 |
| O=C1NC(=O)/C(=C\c2ccc3nccnc3c2)S1 | 39 |
| O=C1NC(=O)/C(=C/c2ccc3c(c2)OC(F)(F)O3)S1 | 64 |
| Nc1ccc2ncnc(NCCc3ccc(Oc4ccccc4)cc3)c2c1 | 11 |
| Cc1ccc(NC2=CC(=O)c3sc(C)nc3C2=O)cc1 | 68 |
| Oc1n[nH]c2nnc(-c3c(-c4ccccc4)nn4ccccc34)cc12 | 2 |
| COc1ccc(OC)c2c(=S)c3ccccc3[nH]c12 | 52 |
| O=C1Nc2ccc(Br)cc2/C1=C\c1cc2c([nH]1)CCCC2 | 8 |
| N#CCCc1ccc2c(c1)-c1[nH]c3ccc([N+](=O)[O-])cc3c1CC(=O)N2 | 1 |
| Cc1cc(Nc2nc(-c3ccccc3)nc3ccccc23)n[nH]1 | 0 |
| CC(=O)c1ccc(N2CCOCC2)cc1O | 95 |
| c1ccc(-c2n[nH]cc2-c2ccnc3ccccc23)nc1 | 51 |
